Laboratory results as given in PubChem BioAssay AID504734 (The Scripps Research Institute Molecular Screening Center, 2011).
In all, about 340,000 compounds went through this assay and about 730 (0.21%) were called active. What follows is part of a selection rich in actives, with near analogues and random picks from the rest. Unmarked numbers belong to inactive results.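 How the source made its calls: active means inhibition above the mean over all tested compounds plus 3 SD (cut at about 21% in these data); inactive means the rest.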

The compounds below were run against Toll-like receptor 9 (Homo sapiens) + Myeloid differentiation primary response protein MyD88 (Homo sapiens) (UniProt Q9NR96+Q99836) (assay: inhibitors of TLR9-MyD88 association in cells, primary screen, cell-based, CHO, BLA complementation, fluorescence (AID 504734;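 further: 0% = DMSO only wells and 100% = clavulanate BLA inhibitor control wells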)). Settings: CHO BLA complementation TLR9-MyD88, CCF4 FRET ratio; at 4.98 µM; stronger effect = higher value.
Sequence of Toll-like receptor 9 (Homo sapiens) + Myeloid differentiation primary response protein MyD88 (Homo sapiens) (Q99836 whole entry, looked up): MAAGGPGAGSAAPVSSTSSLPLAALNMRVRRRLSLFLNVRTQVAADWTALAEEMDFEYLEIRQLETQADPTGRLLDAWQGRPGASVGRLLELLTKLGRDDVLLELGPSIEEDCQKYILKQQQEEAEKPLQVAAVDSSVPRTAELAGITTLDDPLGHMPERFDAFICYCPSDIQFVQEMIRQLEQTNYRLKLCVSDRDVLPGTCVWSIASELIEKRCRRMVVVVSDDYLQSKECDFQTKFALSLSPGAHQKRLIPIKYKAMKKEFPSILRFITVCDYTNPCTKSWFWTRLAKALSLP
Sequence of Toll-like receptor 9 (Homo sapiens) + Myeloid differentiation primary response protein MyD88 (Homo sapiens) (Q9NR96 whole entry, looked up): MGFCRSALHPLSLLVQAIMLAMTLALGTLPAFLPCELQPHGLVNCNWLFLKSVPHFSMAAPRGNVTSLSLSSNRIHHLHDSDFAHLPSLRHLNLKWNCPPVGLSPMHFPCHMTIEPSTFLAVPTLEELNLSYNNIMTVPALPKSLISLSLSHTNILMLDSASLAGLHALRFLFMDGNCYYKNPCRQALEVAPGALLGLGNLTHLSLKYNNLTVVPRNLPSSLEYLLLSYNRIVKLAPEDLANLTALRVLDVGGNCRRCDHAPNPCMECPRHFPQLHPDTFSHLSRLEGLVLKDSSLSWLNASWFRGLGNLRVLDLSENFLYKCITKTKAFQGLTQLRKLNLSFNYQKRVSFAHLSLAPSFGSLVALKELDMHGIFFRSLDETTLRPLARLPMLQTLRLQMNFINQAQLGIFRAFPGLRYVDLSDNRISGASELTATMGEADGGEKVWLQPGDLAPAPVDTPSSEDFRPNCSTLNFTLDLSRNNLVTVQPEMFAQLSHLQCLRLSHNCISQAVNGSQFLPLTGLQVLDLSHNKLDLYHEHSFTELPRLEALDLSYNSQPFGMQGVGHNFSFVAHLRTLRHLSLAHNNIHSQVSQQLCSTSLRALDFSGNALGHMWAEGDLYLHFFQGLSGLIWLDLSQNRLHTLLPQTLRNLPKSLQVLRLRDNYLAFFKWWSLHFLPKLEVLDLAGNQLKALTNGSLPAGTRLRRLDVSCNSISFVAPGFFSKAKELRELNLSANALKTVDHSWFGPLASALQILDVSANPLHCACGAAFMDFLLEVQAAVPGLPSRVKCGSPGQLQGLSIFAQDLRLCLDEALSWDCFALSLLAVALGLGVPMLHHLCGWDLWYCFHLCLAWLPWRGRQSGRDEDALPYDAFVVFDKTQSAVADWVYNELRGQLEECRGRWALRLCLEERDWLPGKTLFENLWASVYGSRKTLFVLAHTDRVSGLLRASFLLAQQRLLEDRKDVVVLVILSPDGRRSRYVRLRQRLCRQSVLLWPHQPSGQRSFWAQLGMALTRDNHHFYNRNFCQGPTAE

Row | Structure (SMILES) | inhibition
1 | COc1ccc(-c2nc3cnccn3c2NC2CCCCC2)cc1-c1cccc(Cl)c1 | 40.9% (active)
2 | CN(c1ccccc1)S(=O)(=O)c1ccc(C(=O)NCc2cccnc2)cc1 | 7.85%
3 | O=C(Nc1ccc2ccccc2c1)Nc1ccc2snnc2c1 | 22.2% (active)
4 | Nc1cccc(-c2cc(-c3ccccc3)nc(-c3cccc(N)c3)n2)c1 | 4.91%
5 | COc1ccc(N)cc1NC(=O)CN1CCOCC1 | 3.79%
6 | O=C(CSc1ccc(Cl)cc1)NC1CC1 | -15.8%
7 | Cc1cc(OCC(=O)Nc2nccs2)c2c(C)c(C)c(=O)oc2c1 | -3.81%
8 | Cc1cc(C)cc(OCC(=O)NNC(=O)CCN2C(=O)c3ccccc3C2=O)c1 | -3.37%
9 | COc1ccc(S(=O)(=O)N2CCCCC2)cc1C(=O)NC1CCS(=O)(=O)C1 (stereo unspecified) | -5.76%
10 | COc1ccccc1NC(=O)C(CC(=O)O)Cc1cc(C)cc(C)c1 (stereo unspecified) | 1.3%
11 | O=C(/C=C(O)/C=C/c1ccc(O)cc1)/C=C/c1ccc(O)cc1 | 42% (active)
12 | CC(=O)COc1ccc2c(-c3ccccc3)cc(=O)oc2c1 | 3.27%
13 | COc1ccc([C@H]2C[C@@H](n3cc(COC(=O)c4ccccc4)nn3)[C@H](O)CN2C(=O)c2cccs2)cc1 | -6.05%
14 | COc1cc(/C=C(\C#N)c2nc3c(s2)CC(C)CC3)ccc1O (stereo unspecified) | 21.5% (active)
15 | Cn1nc(N)c2ncc(C(Cl)(Cl)Cl)nc21 | -17.4%
16 | O=C(NCCCNCc1ccccc1)c1ccc(/C=N/O)nc1 | -3.77%
17 | CCOC(=O)N1CCN(Cc2nnc(-c3ccccc3Cl)o2)CC1 | 7.73%
18 | Cn1cnnc1SCc1nnc(-c2ccccc2Br)o1 | -5.92%
19 | COc1ccc(NS(=O)(=O)c2ccc(NC(=S)NC(=O)/C=C/c3ccc(C)cc3)cc2)nn1 | 4.17%
20 | COc1cc(/C=C2\CCCc3c2nc2ccccc2c3C(=O)O)cc(Cl)c1O | -7.09%
21 | C[C@H]1Cn2cnc(C(=O)N[C@H](C)c3ccccc3)c2C(=O)N1 | -9.33%
22 | Cc1sc2ncnc(SCC(=O)NC3CCS(=O)(=O)C3)c2c1C (stereo unspecified) | -4.28%
23 | Cc1cccc(COc2ccccc2/C=N/Nc2ccc([N+](=O)[O-])cc2)c1 | 21.7% (active)
24 | CCOc1cccc(=O)c2c(C)n(CC3CCCO3)c(C)c12 (stereo unspecified) | 1.31%
25 | CCCCCCN1C[C@@H](O)[C@H](n2cc(COC(=O)c3ccccc3)nn2)C[C@@H]1c1ccc(Cl)cc1 | -2.39%
26 | N#CCCN(C(=O)Nc1ccc(Cl)c(Cl)c1)C1CCCCC1 | 8.97%
